The panel holds about 83,000 compounds, 20% with a hit somewhere; the sample as a whole holds those more often.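 Single-dose data. Exposure time 48 hours. Values below 10 considered active.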 Calls of active or inactive are those of the source.
What follows are molecules tested on MDA-MB-468 breast (assay: NCI-60 one-dose screen, 48 h (100 = growth as untreated, 0 = no growth, -100 = all killed)). Conditions: 10 µM unless noted.
`CN1CCN(c2ccc(NC3=C(Cl)C(=O)c4ncccc4C3=O)cc2C(F)(F)F)CC1` was tested, and the growth was -79.2% (active).
In the case of `O=C1Cc2cc(O)ccc2O1`, the growth is reported as 103% (inactive).
With `CCc1ccc(C2=NN(c3ccc(S(C)(=O)=O)cc3)C(=O)CC2)cc1` the growth was 50.7% (inactive).
`COc1cccc(-c2nn(-c3ccccc3)cc2-c2ccnc(NCCNS(=O)(=O)c3ccc(C(F)(F)F)cc3)c2)c1` was tested, and the growth was 9.78% (active).
With `COc1cccc(C2C(C#N)=C(N)Oc3cc(OC)ccc32)c1` (stereo not given) the growth was 41.4% (inactive).
`C[C@@H](c1ccc2c(c1)[nH]c1ccc(Cl)cc12)c1nc2ccccc2[nH]1` was tested, and the growth was -3.2% (active).
For `CC(=O)N[C@@H](CNC(=O)c1cc(NC(=O)c2cc(NC(=O)c3cc(NC(=O)c4nccn4C)cn3C)cn2C)cn1C)CC(=O)Nc1cn(C)c(C(=O)Nc2cc(C(=O)Nc3cc(C(=O)Nc4cc(C(=O)NCCCN(C)CCCNC(=O)c5cccc(C(=O)O)c5)n(C)c4)n(C)c3)n(C)c2)n1`, the growth was 71.5% (inactive).
With `COc1ccc(-c2cc(-c3cccnc3)nc3sc4c(=O)[nH]c(-c5ccc(Cl)cc5)nc4c23)cc1OC` the growth was 97.8% (inactive).
With `c1ccc(Nc2ccc(Nc3nc(-c4ccccc4)nc4ccccc34)cc2)cc1` the growth was 82.3% (inactive).
`C=C(C=O)[C@@H]1CC[C@]2(C(=O)O)CC[C@]3(C)C(CC[C@@H]4[C@@](C)(CCC#N)[C@H](C(=C)C=O)CC[C@]43C)[C@@H]12` (stereo not given in full) was tested, and the growth was 79.8% (inactive).
For `COc1cc2cc(Oc3ccc(NC(=O)c4cccc(C(F)(F)F)c4)cc3)c(C)nc2cc1OCCN1CCCCC1`, the growth was 37.6% (inactive).
With `O=C(Nc1cccc(C(F)(F)F)c1)Nc1ccc(OCc2nnc(-c3ccc(Cl)cc3)o2)c(F)c1` the growth was 68.2% (inactive).
For `COc1cc(/C=C2\CN(C)C/C(=C\c3cc(CN4CCCCC4)c(O)c(OC)c3)C2=O)cc(CN2CCCCC2)c1O`, the growth was 13% (inactive).
For `CCc1cccc(C)c1NC(=O)c1sc2nc3c(cc2c1N)C(=O)CCC3`, the growth was 32.5% (inactive).
For `O=C1c2c(c3c4ccccc4[nH]c3c3ccc4ccccc4c23)C(=O)N1CCN1CCCCC1`, the growth was -0.798% (active).
With `COc1cc(/C=C2\C(=O)Nc3ccc(N(C)C)cc32)cc(OC)c1OC` the growth was -2.28% (active).
For `Oc1ccc(-c2nnc3c4[nH]ccc4ncn23)cc1`, the growth was 117% (inactive).
For `C=C(C)[C@@H]1CC[C@]2(COCCCN)CC[C@]3(C)[C@H](CC[C@@H]4[C@@](C)(CCCNCCCN)[C@H](C(=C)C)CC[C@]43C)[C@@H]12`, the growth was -53.8% [100 µM] (active).
`COc1ccc2occ(C3=C(c4c[nH]c5ccccc45)C(=O)N(O)C3=O)c2c1` was tested, and the growth was 95.1% (inactive).
In the case of `O=C(/C(Cl)=N/O)c1ccc(-c2ccccc2)cc1`, the growth is reported as 104% (inactive).
For `COC(=O)C1OC1c1cc([N+](=O)[O-])ccc1OC` (stereo not given), the growth was 76.2% (inactive).
`C=C1CC[C@@H](C(=O)OC)Cc2nc(C)ccc21` was tested, and the growth was 106% (inactive).
`CC1=C2C(=C[C@@](C)(COS(N)(=O)=O)[C@@H]2O)C(=O)[C@](C)(O)C12CC2` was tested, and the growth was -34% (active).
`O=C(/C=C/c1ccccc1)c1cccs1` was tested, and the growth was 80.2% (inactive).
For `Cn1cc(-c2nc(-c3c[nH]c4c(Cl)nccc34)cs2)c2cc(F)ccc21`, the growth was 1.89% (active).

— PubChem BioAssay (NCI)
